# From PubChem
# Rows were chosen to be rich in hits. Some 5.7% of all compounds tested hit in one or more screens of this group.
# DAX1 inh-1: inhibitors of DAX1 repression of SF-1 activated StAR promoter. HEK293T StAR-luciferase reporter, SF-1/DAX-1 repression relief. inhibition, % at 6.8 µM. hit rate 1.1% among 370,000. AID 652010;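 active = inhibition above the mean over all tested compounds plus 3 SD, cut at about 3.6% in these data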;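 note: 0% = DAX-1 cells with DMSO and 100% = cells lacking DAX-1 with DMSO; higher inhibition means more luminescence from relief of DAX-1 repression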
# ssDAF12 agonist: activates DAF-12 receptor from parasite S. stercoralis; hit rate 1% among 370,000; AID 652126; activation, % at 6.8 µM; HEK293 ssDAF-12/GRIP1 lit1-tk-luc reporter, luminescence; % of 3 µM dafachronic acid response;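 active = activation above the mean over all tested compounds plus 3 SD, cut at about 0.9% in these data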;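 note: 0% = DMSO-only wells and 100% = 3 µM delta7-dafachronic acid wells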
# hgDAF-12 ag: activates the H. glycines DAF-12 receptor ligand-binding domain. HEK293 GAL4-hgDAF12 UAS-luciferase reporter, agonist luminescence; normalized to butyrate control. hit rate 1.8% among 370,000. activation, % at 6.8 µM;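 active = activation above a cutoff set at the mean of all screened compounds plus 3 SD, cut at about 10% in these data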;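 note: 0% = DMSO wells and 100% = sodium butyrate wells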
# DAX1 inh-2: NR0B1 (DAX1) inhibition | P51843 | HEK293 Gal4-DAX1 luciferase reporter, luminescence | inhibition, % at 6.75 µM | hit rate 0.99% among 340,000 | AID 504766;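 active = inhibition above the mean over all tested compounds plus 3 SD, cut at about 4.2% in these data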;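 note: 0% = DAX1-transfected cells with DMSO and 100% = empty-vector control cells with DMSO; inhibition shows as a rise in luminescence from relieved DAX1 repression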
# Target sequence (P51843 207-470 limits assumed): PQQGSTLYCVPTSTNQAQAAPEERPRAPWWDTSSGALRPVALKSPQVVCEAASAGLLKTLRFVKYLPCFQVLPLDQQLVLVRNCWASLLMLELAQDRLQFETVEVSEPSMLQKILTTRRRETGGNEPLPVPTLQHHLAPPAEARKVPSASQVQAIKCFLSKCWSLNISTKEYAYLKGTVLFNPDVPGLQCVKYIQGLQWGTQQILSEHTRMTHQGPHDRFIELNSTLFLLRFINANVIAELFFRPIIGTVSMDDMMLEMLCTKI
# hcDAF12 agonist: H. contortus DAF-12 activation, primary screen | AID 652067 | hit rate 1.4% among 370,000 | activation, % at 6.8 µM | HEK293 hcDAF-12 lit1-tk-luc reporter, luminescence; 0% DMSO, 100% Δ7-dafachronic acid;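 active = activation above the mean of all tested compounds plus 3 SD, cut at about 5.5% in these data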;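 note: 100% = response to 3 µM Δ7-dafachronic acid high control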
# AHR act: activates the human aryl hydrocarbon receptor; P35869; AHR-responsive luciferase reporter cells, luminescence; activation, % at 5 µM; hit rate 2.5% among 320,000; AID 2796; in the data active = activation above about 47%;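 note: 0% = vehicle wells and 100% = reference agonist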
# AHR act confirm: human AHR activation, confirmation; shares compounds with AHR act; human cells, AHR-responsive luciferase reporter, luminescence; activation, % at 9 µM; hit rate 87% among 2,300; AID 2845; in the data active = activation above about 49%;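 note: HepG2 hepatoma cells carrying a DRE-driven firefly luciferase reporter; 0% = vehicle wells and 100% = reference agonist wells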
# PXR counter: counter-screen for AHR activators: human PXR activators | AID 434939 | hit rate 88% among 2,300 | cell-based PXR reporter, luciferase luminescence | activation, % at 11.6 µM | shares compounds with AHR act; in the data active = activation above about 11%;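 note: human hepatoma DPX-2 cells expressing full-length human PXR; 0% = DMSO and 100% = reference agonist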
# Target sequence (O75469 whole entry, looked up): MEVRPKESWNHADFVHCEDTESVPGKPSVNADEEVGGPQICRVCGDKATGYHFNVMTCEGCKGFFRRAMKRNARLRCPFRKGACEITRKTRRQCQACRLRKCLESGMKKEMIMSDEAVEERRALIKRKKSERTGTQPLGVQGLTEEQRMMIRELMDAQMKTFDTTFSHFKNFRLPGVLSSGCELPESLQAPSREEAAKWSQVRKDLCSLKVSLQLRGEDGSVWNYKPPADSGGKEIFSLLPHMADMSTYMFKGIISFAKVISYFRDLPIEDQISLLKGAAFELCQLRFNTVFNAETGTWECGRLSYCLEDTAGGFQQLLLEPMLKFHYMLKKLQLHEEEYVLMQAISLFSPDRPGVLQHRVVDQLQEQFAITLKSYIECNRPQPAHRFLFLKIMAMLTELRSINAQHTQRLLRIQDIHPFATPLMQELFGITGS
# The depositor's hits bear a star; nt = no result shown.
SMILES,DAX1 inh-1,ssDAF12 agonist,hgDAF-12 ag,DAX1 inh-2,hcDAF12 agonist,AHR act,AHR act confirm,PXR counter
O=C(NC1CCN(Cc2ccccc2)CC1)c1ccccc1Cl,-0.3,-0.6,-1.8,-1.1,0.5,-1.4,nt,nt
N#Cc1c(SCC(N)=O)nsc1SCc1ccccc1Cl,0.2,-0.3,-1.4,-0.6,2.1,101.2*,83.0*,22.4*
CCOC(=O)C(NC(=O)c1cccc(Cl)c1)(OCc1ccc(F)cc1)C(F)(F)F (stereo not drawn),-0.3,-1.3,0.7,-1.6,-0.5,1.4,nt,nt
C/C(CC(=O)Nc1cc(Cl)ccc1Cl)=N\NC(N)=S,-1.1,-0.8,0.6,-0.7,-1.2,83.7*,1.6,14.4*
CC(=O)c1cc2c(=O)c3ccccc3oc2nc1C,-0.3,-1.2,0.2,-0.2,-0.6,0.8,nt,nt
Cc1ccc(NC(=O)CCNC(=O)c2ccccc2Cl)nc1,-0.5,-0.7,-1.4,2.6,0.6,nt,nt,nt
O=C(C1CCN(c2cncnc2)CC1)N1CCCC1,0.6,-0.9,1.9,nt,-0.4,nt,nt,nt
Cc1ccc(OCC(=O)Nc2cccnc2Cl)cc1C,0.3,-1.1,5.0,-1.6,0.1,-1.1,nt,nt
N#CCCN(CCN1CCCC1)S(=O)(=O)c1ccc(-c2ccc([N+](=O)[O-])cc2)cc1,-0.2,-1.0,-0.6,-0.6,-2.0,-2.2,nt,nt
O=C(CN(c1ccc(F)cc1)S(=O)(=O)c1ccc2c(c1)OCCO2)Nc1ccc2c(c1)OCO2,-0.3,-1.4,0.9,-0.1,-2.0,101.3*,51.6*,71.7*
COc1ccc(Nc2nccc(-c3ccc(C#N)cc3)n2)cc1,-1.1,-2.0,0.8,-0.5,-3.8,80.3*,54.2*,16.0*
Cc1cc(C)c2cc(C(=O)Nc3ccc4c(c3)OCO4)[nH]c2c1,0.3,-1.2,-1.2,nt,-2.4,10.5,nt,nt
CN(C)Cc1c(-c2ccc(Cl)cc2)nc2ccc(Cl)cn12,-0.1,-1.4,-2.1,-0.5,-0.3,133.1*,109.4*,11.9*
Cc1n[nH]c(C)c1N=Nc1ccc(Br)cc1,0.4,0.0,7.9,1.2,4.8,131.7*,123.1*,20.2*
O=C(Nc1ccc(F)c(Cl)c1)c1cncs1,0.6,-0.5,2.5,-0.9,2.3,100.8*,95.3*,25.5*
COc1ccccc1C(=O)Nc1nnc(SCC(=O)NCc2ccco2)s1,nt,nt,nt,0.2,nt,27.3,nt,nt
COc1ccccc1/C=C1\Cc2ccccc2C1=O,0.1,-0.3,2.1,1.7,4.2,nt,nt,nt
O=C(Cn1cnc([N+](=O)[O-])c1)Nc1ccc(Cl)cc1Cl,-0.7,-0.5,-0.4,0.9,0.7,nt,nt,nt
CSCc1c(C(=O)Nc2ccc(N3CCOCC3)cc2)oc2ccccc12,0.4,-1.0,-2.0,-1.4,2.5,86.5*,95.5*,12.7*
CC(=O)C(C)Oc1ccc(Cc2ncc(C(F)(F)F)cc2Cl)cc1 (stereo not drawn),0.1,-2.3,1.0,1.3,1.3,10.5,nt,nt
Cc1c(C(=O)OC2CCCC2C)[nH]c2c1C(=O)CCC2 (stereo not drawn),2.8,-0.9,2.3,1.9,-0.8,0.8,nt,nt
Cc1nc(-c2ccccn2)sc1C(=O)Nc1ccc(F)cc1F,0.8,-1.1,3.9,2.5,1.6,94.8*,43.6,25.6*
Cc1oc2cc(OC(=O)c3ccco3)ccc2c(=O)c1-c1nc2ccccc2n1C,0.9,-1.3,1.4,-0.7,1.6,105.7*,1.5,19.8*
COc1ccc2oc(C(=O)N(C)CCOc3ccccc3)c(C)c2c1,-0.4,-1.2,-1.2,0.5,3.7,7.1,nt,nt
O=C(CSc1nnc(-c2cccc(F)c2)o1)N1CCCC1,0.4,-0.9,4.0,1.1,0.9,1.1,nt,nt
SMILES,DAX1 inh-1,ssDAF12 agonist,hgDAF-12 ag,DAX1 inh-2,hcDAF12 agonist,AHR act,AHR act confirm,PXR counter
COc1ccc(Cl)cc1-n1c(=S)sc2c(=O)[nH]c(SCC(=O)C(C)(C)C)nc21,-0.1,-1.4,-4.9,1.3,-1.7,1.5,nt,nt
CC(=O)Nc1cccc2c1C(=O)N(c1ccc(C)cc1)C2=O,1.6,0.4,2.5,0.0,6.0*,99.2*,98.7*,nt
COc1cc(/C=N/NC(=O)c2cccnc2)cc2c1OCO2,4.1*,-1.7,0.7,0.2,1.2,88.0*,78.2*,nt
Clc1cccc(-c2ccc(-c3nc4ccccn4c3NCc3ccccc3)cc2)c1,0.9,1.8*,7.0,0.1,1.7,97.6*,70.8*,7.0
CC(C)(C)NC(=S)N/N=C/c1c(Cl)cccc1Cl,-0.6,-1.2,-0.1,0.4,-2.7,103.2*,4.8,131.0*
CC(C)OC(=O)c1nnc(Cc2ccc(F)cc2)o1,0.3,-0.6,1.2,-0.2,0.9,91.0*,29.7,9.4
C=CCNC(=O)c1cc(-c2ccncc2)nc2c(C)cc(C)cc12,-1.6,-1.6,2.0,0.4,-1.0,80.7*,65.2*,44.8*
O=C(NCCOc1ccccc1)C1Nc2ccc(C(F)(F)F)cc2C2c3ccccc3CC12 (stereo not drawn),-0.6,0.5,1.4,0.9,4.5,87.0*,6.5,78.4*
Nc1nc2ccc(NC(=O)c3ccco3)cc2s1,0.2,-0.3,7.5,0.7,4.1,82.4*,52.3*,15.3*
COc1ccc(-c2[nH]c(-c3ccccc3)nc2SCC(=O)Nc2nccs2)cc1,0.5,-1.4,0.1,0.0,-0.8,108.8*,78.2*,42.4*
O=C(CCl)Nc1c(C(=O)Nc2ccc3c(c2)OCCO3)oc2ccccc12,1.4,-0.2,-0.5,0.8,-1.2,22.7,nt,nt
COc1ccc(C(=O)N/C(=C\c2cn(C)c3ccccc23)C(=O)OCC(C)C)cc1,0.2,-0.6,-2.0,0.2,0.0,89.6*,60.1*,136.6*
Cc1ccccc1-c1csc(C(O)c2ccc(F)c(F)c2)n1 (stereo not drawn),-1.2,-0.8,0.3,nt,-0.9,nt,nt,nt
Cc1sc(NC(=O)C2=COCCO2)nc1-c1ccc(Br)cc1,1.4,-0.3,-0.8,-1.0,0.5,98.7*,94.4*,33.6*
CCOC(=O)COc1ncn(-c2ccccc2)n1,-0.1,-0.8,-0.8,0.0,0.4,-1.5,nt,nt
COc1ccc(CN2C(=O)C(CC(=O)NC3CCCCC3)CC(C(=O)N(C)C)=C2C)cc1 (stereo not drawn),1.2,-0.7,-1.2,0.8,-0.6,nt,nt,nt
S=c1[nH]nc(-c2cc3c(s2)-c2ccccc2CC3)o1,0.0,0.5,5.5,2.3,3.9,93.3*,116.1*,23.0*
c1ccc(-c2nc(NCc3ccco3)c3oc4ccccc4c3n2)cc1,-1.6,0.1,2.1,1.0,3.0,87.6*,105.0*,34.6*
Cc1cc(N/N=C/c2ccccc2O)c2ccccc2n1,-0.7,-0.6,6.3,0.8,2.5,106.9*,123.6*,13.1*
